This is one part of the list. How many sequences the whole screen found active is unknown.
Biological target: furin, P09958
Test: furin cleavage Z-score vs untreated control; higher = more cleavage, active = 3.5 or more, inactive = 1 or less, 8 variable residues between constant flanks
Procedure: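 Multiplexed peptide-cDNA fusion cleavage assay. 8-mer variable peptides flanked by constant Cys-Ala (N-term) and Ala-Gly-Asn-Ala-Ser-Ala-Ser-Ala (C-term) and conjugated to a cDNA oligonucleotide were bead-immobilised via the N-terminus. They were treated with purified furin at a 1:10 enzyme:substrate ratio in 50 mM HEPES pH 7.5, 1 mM CaCl2, 100 mM NaCl for 7.5, 15 or 30 min. Released cDNA was counted by next-generation sequencing, and log counts versus no-furin controls were lowess-adjusted and converted to robust Z-scores.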

furin, P09958, sequence (P09958 whole entry): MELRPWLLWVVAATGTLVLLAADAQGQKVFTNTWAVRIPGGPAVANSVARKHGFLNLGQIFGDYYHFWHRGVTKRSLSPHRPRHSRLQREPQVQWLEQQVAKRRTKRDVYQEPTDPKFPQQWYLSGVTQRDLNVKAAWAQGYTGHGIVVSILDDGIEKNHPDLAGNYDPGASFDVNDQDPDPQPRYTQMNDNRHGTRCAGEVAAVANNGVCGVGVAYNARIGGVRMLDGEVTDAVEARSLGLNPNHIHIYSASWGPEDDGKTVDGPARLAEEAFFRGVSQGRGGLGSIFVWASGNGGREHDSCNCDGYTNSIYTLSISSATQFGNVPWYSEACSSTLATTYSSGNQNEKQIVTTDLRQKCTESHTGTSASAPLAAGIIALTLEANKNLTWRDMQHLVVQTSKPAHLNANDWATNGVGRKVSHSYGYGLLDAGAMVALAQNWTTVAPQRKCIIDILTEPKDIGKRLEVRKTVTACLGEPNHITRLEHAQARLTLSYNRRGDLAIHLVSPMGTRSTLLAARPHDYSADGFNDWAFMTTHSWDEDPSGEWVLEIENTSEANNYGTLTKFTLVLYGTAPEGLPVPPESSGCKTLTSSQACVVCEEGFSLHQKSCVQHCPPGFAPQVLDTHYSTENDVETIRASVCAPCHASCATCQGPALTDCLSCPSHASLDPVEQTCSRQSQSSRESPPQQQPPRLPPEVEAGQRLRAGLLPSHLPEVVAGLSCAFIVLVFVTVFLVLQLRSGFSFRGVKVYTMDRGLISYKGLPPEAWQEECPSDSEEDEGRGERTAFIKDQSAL

Row | Sequence | furin cleavage Z-score (7.5 min) | furin cleavage Z-score (15 min) | furin cleavage Z-score (30 min)
1 | CATTPCSGTWAGNASASA [HC1918] | 0.438 (inactive) | 1.03 | 0.941 (inactive)
2 | CAAEEYVEIRAGNASASA [HC1204] | -0.657 (inactive) | 2 | -1.07 (inactive)
3 | CAQIVGGVYLAGNASASA [HC175] | -0.135 (inactive) | -2.24 (inactive) | -1.9 (inactive)
4 | CAVVRCSMSYAGNASASA [HC2033] | 1.28 | 0.684 (inactive) | -0.612 (inactive)
5 | CARERRGPATAGNASASA [FS-2487] | -1.34 (inactive) | 0.671 (inactive) | -0.709 (inactive)
6 | CARERRADHVAGNASASA [FS-2330] | 1.39 | 0.278 (inactive) | 2.34
7 | CARERRDVQRAGNASASA [FS-1696] | 10.6 (active) | 13.2 (active) | 9.38 (active)
8 | CARERRRLMSAGNASASA [FS-2660] | -1.21 (inactive) | -0.546 (inactive) | 0.262 (inactive)
9 | CARYKRAGESAGNASASA [FS-2472] | 8.25 (active) | 10.6 (active) | 7.78 (active)
10 | CARERRDLFTAGNASASA [FS-2659] | 5.35 (active) | 8.1 (active) | 7.97 (active)
11 | CARENRSLFTAGNASASA [FS-2009] | 0.285 (inactive) | -0.333 (inactive) | -1.13 (inactive)
12 | CARERRTLSVAGNASASA [FS-2661] | 0.891 (inactive) | 2.33 | 3.01
13 | CARERRNAIRAGNASASA [FS-3219] | 3.48 | 4.37 (active) | 4.64 (active)
14 | CAAGCAWYELAGNASASA [HC922] | -0.796 (inactive) | -1.42 (inactive) | -1.58 (inactive)
15 | CAKEMEECSQAGNASASA [HC1794] | 0.752 (inactive) | 0.717 (inactive) | 0.689 (inactive)
16 | CAEVPCHRPLAGNASASA [HC2405] | 0.138 (inactive) | -0.494 (inactive) | 0.866 (inactive)
17 | CAREQRSNGLAGNASASA [FS-3245] | -0.772 (inactive) | 0.724 (inactive) | 1.43
18 | CAREQRDICEAGNASASA [FS-2658] | 0.169 (inactive) | 0.317 (inactive) | 0.297 (inactive)
19 | CAREQRDVERAGNASASA [FS-2485] | 1.98 | 3.86 (active) | 2.52
20 | CASVERIKRQAGNASASA [FS-303] | 12.4 (active) | 11.8 (active) | 10.6 (active)
21 | CAKVTFDRLQAGNASASA [HC1396] | -1.13 (inactive) | -0.299 (inactive) | -2.04 (inactive)
22 | CASIERVKRQAGNASASA [FS-961] | 10.9 (active) | 11.9 (active) | 7.3 (active)
23 | CAKVIDTLTCAGNASASA [HC221] | -1.35 (inactive) | -0.249 (inactive) | -0.555 (inactive)
24 | CAKVIRHKRQAGNASASA [FS-681] | 12.7 (active) | 12.4 (active) | 9.91 (active)
25 | CADVCCSMSYAGNASASA [HC1991] | -0.0698 (inactive) | -0.573 (inactive) | 1.23
26 | CATTDCSGSWAGNASASA [HC1871] | -0.934 (inactive) | -0.299 (inactive) | -0.368 (inactive)
27 | CAEWTTPCSGAGNASASA [HC1968] | -0.833 (inactive) | -0.0659 (inactive) | 0.694 (inactive)

— the supplement of paper PMC3545927
